Data published in PubChem BioAssay.
Calls of active or inactive are those of the source.

Tests used:
[1] = small molecules captured by biotinylated probe aFSTL3 – biochemical, small-molecule microarray, fluorescence 635/667, stem cell growth factor project, primary screen (AID 1064); settings: higher = more signal;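 also: measures binding of the biotinylated anti-FSTL3 antibody to printed compounds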
[2] = binders from COS7 lysate, DM2A8 probe, primary screen, torsin A project, cell lysate, small-molecule microarray, fluorescence 635/667 (AID 1065); settings: higher = more signal, COS7 lysate expressing mutant human TOR1A
[3] = small molecules captured by biotinylated probe aFGF2 – biochemical, small-molecule microarray, fluorescence 635/667, stem cell growth factor project, primary screen (AID 1067); settings: higher = more signal;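 also: measures binding of biotinylated aFGF2 protein to printed compounds on slides; z-score merges feature fluorescence and signal-to-noise across triplicate slides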
[4] = small molecules captured by biotinylated probe aFGF10 – biochemical, small-molecule microarray, fluorescence 635/667, stem cell growth factor project, primary screen (AID 1071); settings: higher = more signal;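 also: score merges 667 nm spot intensity and signal to noise from triplicate slides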
[5] = target: Neurogenic locus notch homolog protein 2 (Homo sapiens) (UniProt Q04721); assay: small molecules binding Notch2 protein – biochemical, small-molecule microarray, 635 nm fluorescence, stem cell growth factors, primary screen (AID 1073); settings: higher = more signal
[6] = target: Pro-neuregulin-1, membrane-bound isoform (Homo sapiens) (UniProt Q02297); assay: small molecules binding neuregulin-1 protein – biochemical, small-molecule microarray, fluorescence 635/667, psychiatric disease protein project, primary screen (AID 1075); settings: NRG1 binding, 635 nm fluorescence, higher = more signal;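 also: score combines 667 nm spot fluorescence with signal to noise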
Sequence of Pro-neuregulin-1, membrane-bound isoform (Homo sapiens) (Q02297 whole entry, looked up, the tested form may be a part, canonical isoform): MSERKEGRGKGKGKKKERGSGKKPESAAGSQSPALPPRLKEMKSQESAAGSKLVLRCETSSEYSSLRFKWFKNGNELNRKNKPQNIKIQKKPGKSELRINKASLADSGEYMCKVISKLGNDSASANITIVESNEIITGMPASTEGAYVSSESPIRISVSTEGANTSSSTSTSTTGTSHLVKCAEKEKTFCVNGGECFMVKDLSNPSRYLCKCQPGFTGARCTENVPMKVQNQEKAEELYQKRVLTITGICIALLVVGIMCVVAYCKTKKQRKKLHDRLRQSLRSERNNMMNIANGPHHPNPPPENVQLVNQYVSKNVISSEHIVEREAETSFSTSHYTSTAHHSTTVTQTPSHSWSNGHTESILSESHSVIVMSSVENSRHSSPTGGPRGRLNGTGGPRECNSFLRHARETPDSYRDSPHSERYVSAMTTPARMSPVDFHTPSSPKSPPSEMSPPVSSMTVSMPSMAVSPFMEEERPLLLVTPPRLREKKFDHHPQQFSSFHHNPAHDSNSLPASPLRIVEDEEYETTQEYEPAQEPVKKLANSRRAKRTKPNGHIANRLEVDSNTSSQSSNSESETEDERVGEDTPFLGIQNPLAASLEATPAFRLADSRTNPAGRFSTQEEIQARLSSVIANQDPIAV

[7] = system: Neuregulin-1 EGF-like domain; assay: small molecules binding NRG1 EGF domain – biochemical, small-molecule microarray, 635 nm fluorescence, primary screen (AID 1081); settings: higher = more signal;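 also: binding of the protein to compounds printed on small-molecule microarray slides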
[8] = FRG1 expression reporter modulators in myotubes – cell-based, C2C12 myotubes, firefly/Renilla luciferase, luminescence, FRG1 inhibition for FSHD, primary screen (AID 1084); settings: FRG1 promoter luciferase, higher = more signal, called active from +8 up or from −8 down
[9] = small molecules captured by biotinylated probe aFST – biochemical, small-molecule microarray, fluorescence 635/667, stem cell growth factor project, primary screen (AID 1086); settings: higher = more signal;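 also: score merges 667 nm fluorescence with signal-to-noise of each printed compound spot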
[10] = binders of probe aHhip on microarray, primary screen, stem cell growth factor project, biochemical, small-molecule microarray, fluorescence 635/667 (AID 1087); settings: higher = more signal;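 also: score merges spot fluorescence at 667nm with spot signal to noise ratio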
[11] = system: PRMT1 (protein arginine N-methyltransferase 1); assay: small molecules binding arginine methyltransferase PRMT1 – biochemical, small-molecule microarray, 635 nm fluorescence, primary screen (AID 1088); settings: higher = more signal;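 also: binding of Prmt1 protein to compounds spotted on small-molecule microarray slides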
[12] = growth effects on S. cerevisiae YJM789 – YJM789 clinical isolate, OD600, 24 h, basal, primary screen (AID 1089); settings: higher = more signal, called active from +8 up or from −8 down;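 also: growth of clinical yeast isolate S. cerevisiae YJM 789 seeded 1000 cells per well; test concentration not given here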
[13] = S. pombe growth modifiers, basal conditions – strain 972, OD600, 24 h, no modulator, primary screen (AID 1090);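 also: basal condition with compound alone and no growth modifier present; test concentration not given here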; settings: S. pombe 972 growth, higher = more signal, called active from +8 up or from −8 down
[14] = budding yeast growth modifiers under rapamycin – strain BY4716, OD600, 96 h, primary screen (AID 1091); also: test concentration not given here; settings: S. cerevisiae BY4716 + rapamycin, higher = more signal, called active from +8 up or from −8 down
[15] = target: Torsin-1A-interacting protein 2 (Homo sapiens) (UniProt Q8NFQ8); assay: small molecules binding lysate-expressed LULL1 – cell lysate, human LULL1 lysate, 635/667 nm fluorescence, primary screen (AID 1092); settings: small-molecule microarray, hLULL1 lysate binding, 635 nm fluorescence; higher = more signal;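 also: probe is lysate of COS7 cells overexpressing human LULL1; score merges per-feature 667 nm fluorescence with signal-to-noise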
Sequence of Torsin-1A-interacting protein 2 (Homo sapiens) (Q8NFQ8 whole entry, looked up): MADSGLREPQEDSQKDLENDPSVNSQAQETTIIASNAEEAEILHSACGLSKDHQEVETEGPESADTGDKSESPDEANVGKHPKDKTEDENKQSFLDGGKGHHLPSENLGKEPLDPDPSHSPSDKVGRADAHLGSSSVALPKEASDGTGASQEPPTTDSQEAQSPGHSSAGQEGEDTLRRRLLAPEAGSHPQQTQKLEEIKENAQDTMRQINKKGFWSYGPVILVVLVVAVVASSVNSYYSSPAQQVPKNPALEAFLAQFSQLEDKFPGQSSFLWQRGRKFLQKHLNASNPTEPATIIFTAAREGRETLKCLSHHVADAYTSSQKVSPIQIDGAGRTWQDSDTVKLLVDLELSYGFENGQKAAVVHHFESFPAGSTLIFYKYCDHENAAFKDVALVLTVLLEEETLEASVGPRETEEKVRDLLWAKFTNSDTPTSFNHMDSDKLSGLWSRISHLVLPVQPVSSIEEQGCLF

[16] = optical density change of DRC41 E. coli – strain DRC41, OD650, 24 h, E. coli filamentation project, primary screen (AID 1093);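 also: MC1000 strain lacking acrAB efflux and sulA so SOS filamentation is blocked; test concentration not given here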; settings: E. coli DRC41 growth, higher = more signal, called active from +8 up or from −8 down
[17] = probe aLefty2 binding to arrayed compounds – biochemical, biotinylated probe, 635/667 nm fluorescence, primary screen (AID 1094); settings: small-molecule microarray, higher = more signal;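 also: score merges spot fluorescence near 667 nm with spot signal-to-noise ratio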
[18] = system: Noggin (protein binding on small-molecule microarray); assay: small molecules binding Noggin protein – biochemical, 635/667 nm fluorescence, primary screen (AID 1095); settings: 635 nm fluorescence, higher = more signal;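 also: score merges 667 nm feature fluorescence with signal to noise over triplicate slides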
[19] = target: Neurogenic locus notch homolog protein 3 (Homo sapiens) (UniProt Q9UM47); assay: small molecules binding NOTCH3 protein – biochemical, 635/667 nm fluorescence, primary screen (AID 1096); settings: small-molecule microarray, 635 nm fluorescence, higher = more signal
Sequence of Neurogenic locus notch homolog protein 3 (Homo sapiens) (Q9UM47 whole entry, looked up): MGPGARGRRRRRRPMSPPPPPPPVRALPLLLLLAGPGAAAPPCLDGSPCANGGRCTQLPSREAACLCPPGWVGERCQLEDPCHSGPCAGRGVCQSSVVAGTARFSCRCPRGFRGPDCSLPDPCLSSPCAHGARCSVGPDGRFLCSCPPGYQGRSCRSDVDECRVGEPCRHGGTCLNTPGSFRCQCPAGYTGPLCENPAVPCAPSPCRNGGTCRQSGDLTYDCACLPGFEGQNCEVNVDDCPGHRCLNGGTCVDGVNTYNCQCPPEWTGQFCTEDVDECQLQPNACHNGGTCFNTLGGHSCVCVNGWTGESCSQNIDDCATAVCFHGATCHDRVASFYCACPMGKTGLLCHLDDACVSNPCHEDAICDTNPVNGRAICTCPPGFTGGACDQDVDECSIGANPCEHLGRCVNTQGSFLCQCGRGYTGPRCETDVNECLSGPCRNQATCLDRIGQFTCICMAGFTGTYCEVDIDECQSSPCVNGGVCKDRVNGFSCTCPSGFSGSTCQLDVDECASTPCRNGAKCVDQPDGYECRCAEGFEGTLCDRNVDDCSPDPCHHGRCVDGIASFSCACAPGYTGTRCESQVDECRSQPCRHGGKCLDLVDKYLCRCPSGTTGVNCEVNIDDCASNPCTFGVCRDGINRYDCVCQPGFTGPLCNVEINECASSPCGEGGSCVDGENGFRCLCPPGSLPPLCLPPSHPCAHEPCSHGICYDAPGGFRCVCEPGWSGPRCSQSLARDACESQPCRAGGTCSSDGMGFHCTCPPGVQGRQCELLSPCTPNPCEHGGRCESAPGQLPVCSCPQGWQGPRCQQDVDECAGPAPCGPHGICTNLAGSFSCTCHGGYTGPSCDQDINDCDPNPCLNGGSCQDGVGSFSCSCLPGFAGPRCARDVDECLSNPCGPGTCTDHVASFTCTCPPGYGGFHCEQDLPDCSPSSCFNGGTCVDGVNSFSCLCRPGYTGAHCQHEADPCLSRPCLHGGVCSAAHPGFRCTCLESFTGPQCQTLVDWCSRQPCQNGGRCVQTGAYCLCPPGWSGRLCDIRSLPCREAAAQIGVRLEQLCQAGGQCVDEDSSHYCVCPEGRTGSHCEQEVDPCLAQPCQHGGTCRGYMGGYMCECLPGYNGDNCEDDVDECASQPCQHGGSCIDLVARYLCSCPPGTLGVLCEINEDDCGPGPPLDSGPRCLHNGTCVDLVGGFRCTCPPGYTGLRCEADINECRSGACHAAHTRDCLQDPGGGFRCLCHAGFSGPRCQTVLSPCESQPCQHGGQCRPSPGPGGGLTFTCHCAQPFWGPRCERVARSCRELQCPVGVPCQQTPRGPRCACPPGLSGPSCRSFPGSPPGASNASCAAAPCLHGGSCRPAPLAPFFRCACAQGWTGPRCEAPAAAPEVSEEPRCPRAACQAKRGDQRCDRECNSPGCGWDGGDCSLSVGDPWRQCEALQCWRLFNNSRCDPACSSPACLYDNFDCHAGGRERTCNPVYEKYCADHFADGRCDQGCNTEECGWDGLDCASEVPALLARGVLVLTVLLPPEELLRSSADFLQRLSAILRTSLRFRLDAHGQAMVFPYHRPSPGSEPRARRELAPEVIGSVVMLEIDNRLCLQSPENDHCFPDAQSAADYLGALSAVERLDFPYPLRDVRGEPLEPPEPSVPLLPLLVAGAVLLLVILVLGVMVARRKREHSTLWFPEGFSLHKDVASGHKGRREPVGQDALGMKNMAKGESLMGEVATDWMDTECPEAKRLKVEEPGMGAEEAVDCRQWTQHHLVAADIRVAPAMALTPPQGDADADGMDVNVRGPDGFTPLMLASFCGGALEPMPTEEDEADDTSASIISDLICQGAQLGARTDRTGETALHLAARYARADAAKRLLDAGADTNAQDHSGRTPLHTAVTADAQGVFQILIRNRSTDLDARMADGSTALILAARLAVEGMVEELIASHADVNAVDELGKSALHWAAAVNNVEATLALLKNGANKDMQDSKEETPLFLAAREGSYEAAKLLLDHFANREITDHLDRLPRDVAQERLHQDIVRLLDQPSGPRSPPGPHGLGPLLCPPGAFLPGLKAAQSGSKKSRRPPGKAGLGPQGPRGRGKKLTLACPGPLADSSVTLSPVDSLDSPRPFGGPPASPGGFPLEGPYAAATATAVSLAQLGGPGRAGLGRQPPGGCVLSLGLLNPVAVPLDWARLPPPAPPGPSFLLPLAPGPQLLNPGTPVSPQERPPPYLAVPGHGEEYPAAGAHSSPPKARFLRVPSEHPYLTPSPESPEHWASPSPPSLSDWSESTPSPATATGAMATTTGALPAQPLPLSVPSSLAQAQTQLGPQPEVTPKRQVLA

[20] = probe aEGFR binding to arrayed compounds – biochemical, biotinylated probe, 635/667 nm fluorescence, primary screen (AID 1097); settings: small-molecule microarray, higher = more signal;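 also: probe is a biotinylated anti-EGFR antibody binding compounds printed on slides; score combines fluorescence near 667 nm and signal to noise of each spot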

Compound | composite z-score [1] | composite z-score [2] | composite z-score [3] | composite z-score [4] | composite z-score [5] | composite z-score [6] | composite z-score [7] | z-score [8] | composite z-score [9] | composite z-score [10] | composite z-score [11] | z-score [12] | z-score [13] | z-score [14] | composite z-score [15] | z-score [16] | composite z-score [17] | composite z-score [18] | composite z-score [19] | composite z-score [20]
CCCCC(=C=CC[C@H](O)c1ccc(CO)o1)CCO | -0.388 | 1.03 | -0.109 | 0.0582 | 0.165 | 1.75 | 1.2 | 0.0699 (inactive) | 0.0508 | 0.0373 | 1.49 | 0.978 (inactive) | -1.17 (inactive) | -0.0978 (inactive) | 1.59 | -0.14 (inactive) | -0.258 | 1.31 | 0.683 | -0.0041
CC(C)NC(=O)[C@@]1(c2ccc([N+](=O)[O-])cc2)CC(=O)N(CC23CC4CC(CC(C4)C2)C3)[C@@H]1c1ccc(CO)cc1 | 1.43 | 0.522 | 0.516 | 1.02 | 1.42 | 1.9 | 1.18 | -3.57 (inactive) | 1.86 | 1.11 | 1.54 | -0.383 (inactive) | -0.822 (inactive) | 0.937 (inactive) | 3.03 | 0.267 (inactive) | 0.707 | 1.57 | 1.02 | 0.837
C=C(CCCC)C(=O)CC[C@@H](OC(=O)c1ccccc1-c1ccccc1C(=O)O)c1ccccc1OCCO | -0.173 | 0.222 | -0.0566 | 0.803 | -0.0697 | -0.0918 | 0.0551 | -0.39 (inactive) | -0.501 | 0.0373 | 1.23 | -0.576 (inactive) | -1.19 (inactive) | -1.61 (inactive) | -0.583 | 0.306 (inactive) | -0.146 | 1.2 | 0.48 | -0.178
Cc1ccc(S[C@]2(C(=O)NC(C)C)CC(=O)N(C3CCCCC3)[C@@H]2c2ccc(CO)cc2I)cc1 | -0.183 | 2.15 | -0.0257 | 0.308 | 0.777 | 0.897 | 1.33 | -4.76 (inactive) | 0.276 | -0.399 | 1.54 | -1.15 (inactive) | 0.145 (inactive) | 2.68 (inactive) | 2.84 | -0.317 (inactive) | -0.0977 | 0.7 | 0.884 | 0.0203
Cc1ccc(S[C@]2(C(=O)NCCCN(C)C)CC(=O)N(Cc3ccccc3C(F)(F)F)[C@@H]2c2ccc(CO)cc2I)cc1 | -0.73 | -0.0283 | -0.21 | -0.211 | -0.733 | 1.51 | 1.13 | 0.241 (inactive) | 0.216 | -0.54 | 0.349 | -1.34 (inactive) | -3.27 (inactive) | 0.0267 (inactive) | 3.18 | -0.328 (inactive) | -0.323 | -0.496 | -0.174 | -0.378
C=CCC(OC(C)=O)[C@@H]1[C@@H](N(Cc2ccc(-c3cccc(C(F)(F)F)c3)o2)C(=O)Cc2ccc(F)cc2)c2cc(OCCCO)ccc2N1C(=O)Cc1ccc2ccccc2c1 (stereo not given in full) | 0.136 | -0.648 | -0.129 | 0.53 | -0.349 | -0.257 | -0.285 | 0.116 (inactive) | -0.106 | -0.212 | -0.783 | -0.554 (inactive) | 0.181 (inactive) | -0.669 (inactive) | -0.199 | -1.01 (inactive) | -0.118 | -0.244 | -0.855 | -0.125
C=CC[C@]1(C(=O)NCC(O)CO)COC(c2ccc(OCCCO)cc2)=N1 (stereo not given in full) | 1.3 | 1.29 | 0.0163 | -0.0216 | -0.888 | 0.0498 | 0.99 | 1.14 (inactive) | 0.0371 | -0.141 | -0.726 | 0.26 (inactive) | 0.691 (inactive) | 0.959 (inactive) | 2.15 | -0.363 (inactive) | 0.479 | -0.415 | -1.35 | 0.0444
CC(C)NC(=O)[C@@H]1c2ccccc2C(=O)N(Cc2ccccc2C(F)(F)F)[C@H]1c1ccc(CO)cc1 | -0.804 | 0.313 | 0.0553 | -0.0635 | -0.409 | -0.774 | 0.837 | -1.26 (inactive) | 0.618 | -0.668 | -0.123 | -0.202 (inactive) | 0.163 (inactive) | -1.04 (inactive) | 2.36 | -0.327 (inactive) | -0.241 | -0.238 | 0.0828 | 0.668
[N-]=[N+]=Nc1ccccc1[C@H]1OC(c2ccc(OCCCO)cc2)=N[C@@]1(Cc1ccccc1)C(=O)NCC(O)CO (stereo not given in full) | 0.277 | 0.0899 | 0.0528 | 0.231 | 1.36 | 1.19 | 1.12 | 2.22 (inactive) | 1.03 | -0.0541 | 1.02 | -0.858 (inactive) | -1.13 (inactive) | 0.617 (inactive) | 3.52 | 0.824 (inactive) | 0.109 | 0.0821 | 0.206 | -0.0226
N#Cc1ccc(NN2C(C(O)C3CC=CCC3)C=CC3C(=O)N(c4ccccc4)C(=O)C32)cc1 (stereo not given) | 0.076 | -0.902 | -0.073 | 0.39 | 1.5 | 1.89 | 1.29 | 0.474 (inactive) | 1.28 | -0.0427 | 0.995 | 0.609 (inactive) | 0.773 (inactive) | 1.99 (inactive) | 3.5 | -0.645 (inactive) | -0.0873 | 0.179 | 1.1 | 0.0149
